# Assays:
# [1] = molecular target: T1, Aspartate--tRNA(Asp/Asn) ligase (Mycobacterium tuberculosis (strain ATCC 25618 / H37Rv)) (UniProt P9WFW3); assay: Assay for Asp RNA synthetase-1 from Mycobacterium tuberculosis; type: functional; design: scale not given: direction of the effect not stated beside the values; details: 30 µM; note: in the data most compounds retested in dose-response had high values
# T1 sequence (whole entry): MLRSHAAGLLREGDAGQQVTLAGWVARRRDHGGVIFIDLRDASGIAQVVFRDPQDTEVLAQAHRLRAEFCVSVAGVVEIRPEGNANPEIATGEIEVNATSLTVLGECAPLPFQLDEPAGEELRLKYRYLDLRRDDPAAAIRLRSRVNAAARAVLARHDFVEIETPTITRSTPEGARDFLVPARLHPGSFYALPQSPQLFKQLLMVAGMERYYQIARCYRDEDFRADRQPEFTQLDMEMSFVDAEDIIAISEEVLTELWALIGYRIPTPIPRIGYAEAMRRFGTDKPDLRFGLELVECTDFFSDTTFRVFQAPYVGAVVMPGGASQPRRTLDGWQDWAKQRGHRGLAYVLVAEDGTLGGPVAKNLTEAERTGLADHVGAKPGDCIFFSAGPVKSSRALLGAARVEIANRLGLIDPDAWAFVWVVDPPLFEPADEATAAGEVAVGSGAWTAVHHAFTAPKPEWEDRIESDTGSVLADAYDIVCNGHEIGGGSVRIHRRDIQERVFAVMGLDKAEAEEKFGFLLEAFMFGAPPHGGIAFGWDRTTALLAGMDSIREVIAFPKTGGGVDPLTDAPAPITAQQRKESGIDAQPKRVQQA
# [2] = molecular target: Shiga toxin 2 (Escherichia coli O157:H7) (UniProt P09385+P09386); assay: E. coli 0.157:H7 Shiga Toxin SOP - stx2 screening assay; type: functional; design: scale not given: direction of the effect not stated beside the values; details: 30 µM
SMILES,Percent Effect [1],Percent Effect [2]
COc1ccc(C2CCCN2C(=O)c2csc(NC(C)=O)n2)cc1 (stereo not given),0.516%,-30.4%
Cc1noc(C(C)C)c1C(=O)NCCN1CCCCCC1=O,2.13%,-4.24%
CN(CC1COc2ccccc2O1)C(=O)NCCCn1ccnc1 (stereo not given),-0.767%,11.4%
CCOC(=O)NC(CNC(=O)c1ncccn1)CC(C)C (stereo not given),6.25%,4.71%
NS(=O)(=O)CCNC(=O)c1nnn(-c2ccc(F)cc2)c1C1CC1,-3.36%,-8.62%
COc1ccccc1C(=O)N(C)Cc1ncc(C)c(OC)c1C,-4.81%,11.8%
CCN1CCn2nc(CCC(=O)N3CCCC3)cc2C1,-0.386%,-5.54%
Cc1cn2c(n1)CCC(NC(=O)CCn1ccnn1)C2 (stereo not given),-3.77%,19.8%
CCN(CC1CCCO1)C(=O)Nc1ccc(F)cc1OC (stereo not given),-2.28%,-7.53%
Cc1cc2n(n1)CC(CNCc1cnn(-c3ccccc3)c1)CN2 (stereo not given),-1.15%,7.05%
COc1ccc(C(=O)N2CCCC2c2ccco2)cc1OC (stereo not given),-3.37%,-11.3%
CC(C)Oc1cccc(C(=O)C2CCCN(C(=O)c3ncn[nH]3)C2)c1 (stereo not given),0.948%,-0.343%
COCC1c2c(cnn2C)CCN1Cc1ccc(F)cc1 (stereo not given),1.28%,-4.17%
CC(C(=O)NCCOc1cccc(Cl)c1)n1cncn1 (stereo not given),4.65%,-10.9%
Cc1ccc(CC(=O)N2CSCC2C(=O)N(C)Cc2ccco2)o1 (stereo not given),8.09%,12%
CC(C)Cc1noc(CN(C)C(=O)C2COc3ccccc3C2)n1 (stereo not given),-1.81%,-46.4%
O=C(NCc1cccc2cccnc12)N1CCC(n2cncn2)CC1,-6.04%,8.18%
O=C1CC2(CCN(Cc3ccoc3)C2)CN1c1ccc2c(c1)OCO2 (stereo not given),5.29%,-93.1%
O=S(=O)(N1CCCC1)N1CCCCC1CCc1ccccc1 (stereo not given),1.42%,10.8%
O=C(c1ccccn1)N1CCn2cnc(COCC3CC3)c2C1,1.82%,-5.26%
COc1ccc(CN2CCCC2Cn2nc(C)nc2C)cc1F (stereo not given),-1.56%,-0.778%
Cc1oc(-c2nc(C#N)c(N(C)C)o2)cc1S(=O)(=O)N1CCCC1,0.145%,-18.1%
COCCn1cc2c(n1)C(CNCc1ccco1)OCC2 (stereo not given),3%,-35.6%
O=S(=O)(NCCN1CCCCC1Cn1cncn1)c1ccccc1 (stereo not given),1.46%,5.96%
CNc1nc(CNC(=O)Nc2cccc(-c3nnco3)c2)cs1,2.65%,-22.3%

SMILES,Percent Effect [1],Percent Effect [2]
Cn1cnc2c1CCN(Cc1cccc(C(N)=O)c1)C2,-3.03%,-13.1%
Cc1nccc(-c2cccc(NCC(=O)N3CCc4sccc4C3)c2)n1,-0.955%,8.31%
Cn1cccc1-c1cc(C(=O)N2CCCC2c2cccnc2)[nH]n1 (stereo not given),2.57%,4.82%
Cn1cnc(S(=O)(=O)N2CCCC2)c1Cl,-1.03%,-7.1%
Cc1ccc(CN2CCCC3(CCN(S(C)(=O)=O)C3)C2)o1 (stereo not given),5.01%,3.27%
c1cnc(N2CCC3(CCN(CC4CC4)CC3)CC2)nc1,0.564%,6.17%
COc1ccc(CN2C[C@H](OCC3CCOCC3)[C@H]3COC[C@H]32)cc1,-1.6%,1.49%
Cn1cnc2c1C(COCc1ccccc1)N(Cc1ccncc1)CC2 (stereo not given),2.91%,-1.07%
CC(c1ccc(F)c(F)c1)N1CCN(Cc2nccn2C)CC1 (stereo not given),-2.85%,-13.2%
c1cnnc(N2CCCC(NCc3nnc(-c4ccco4)o3)C2)c1 (stereo not given),-0.7%,-79.7%
Cc1nn(C)c(C)c1CC(=O)N1CCCC(n2ccnc2)C1 (stereo not given),-4.83%,12.9%
COc1ccc(CN2CCCCC2CNC(=O)OC(C)(C)C)cc1F (stereo not given),-1.76%,6.58%
CN(C)C(=O)N1CCOCC2(CCN(c3ncccn3)C2)C1 (stereo not given),0.466%,10%
COc1ccc(C(=O)Nc2cnn(CC(=O)NC3CCCC3)c2)c(O)c1,1.25%,-54.5%
CC(=O)N1[C@H](Cn2cncn2)C[C@@H]2CN(S(C)(=O)=O)CC[C@@H]21,2.85%,-36.4%
CN(CCC(F)(F)F)C(=O)C1CCCN1C(=O)OC(C)(C)C (stereo not given),4.8%,-21.4%
COc1ccc(COCC(O)CNC(=O)c2cnc(C)cn2)cc1 (stereo not given),0.509%,-32.5%
COCCN1C(=O)CC(N2CCN(c3ccc(OC)cc3)CC2)C1=O (stereo not given),-5.68%,3.53%
CC1Cc2ccccc2N1Cc1occc1C(=O)OCC(N)=O (stereo not given),-3.97%,-1.38%
Cc1csc2ncc(-c3ccnc(N4CCCC[C@@H]4CO)n3)c(=O)n12,-2.34%,-17.1%
CCN(Cc1nc2c(cnn2C)c(=O)[nH]1)c1cccc(F)c1,1.24%,-7.65%
CC(C)(C)C(=O)NCCC(=O)NS(=O)(=O)c1ccc2c(c1)OCCO2,-10.1%,0.645%
COc1ccccc1CNC(=O)N1CCCC(c2nncn2C)C1 (stereo not given),-4.33%,25.8%
CN(Cc1nnc(C2CC2)o1)C1CCN(CCCc2cnn(C)c2)C1 (stereo not given),5.28%,-45.6%
CC(C)c1nc2c(n1C)CCN(Cc1nc(-c3ccsc3)no1)C2,-3.99%,-3.44%

SMILES,Percent Effect [1],Percent Effect [2]
CN(C)C(=O)CN1C[C@@H]2CC[C@H](C1)N(Cc1cccc(Cl)c1Cl)C2,0.661%,1.27%
CC(NC(=O)CCCOc1ccccc1)c1nnc2n1CCCCC2 (stereo not given),4.5%,19.8%
c1cnc(-c2cnc(N3CCSCC3)nc2C2CCCO2)cn1 (stereo not given),6.48%,13.6%
CCN(C(=O)CCCOc1ccccc1F)c1ccncc1,-2.34%,1.08%
Cn1cc(CN2CCn3cc(CNC(=O)c4cccn4C)nc3C2)cn1,2.49%,-19.5%
CCn1ccnc1CN1CCCN(C(=O)c2sccc2C#N)CC1,1.71%,2.81%
CNC(=O)N1C[C@H]2CC[C@@]3(N=C(c4ccccc4)NC3=O)[C@H]2C1,4.9%,-20.9%
O=C(C1CC1)N1CCC(c2nc(O)c3c(n2)CCN(C2CCCC2)C3)C1 (stereo not given),-2.25%,-11.5%
CCC(O)CN1CCN(C(=O)c2ccnc(N(C)C)c2)CC1 (stereo not given),-4.29%,-17.1%
CC(C)C(NC(=O)NCCNc1ccccn1)c1cccs1 (stereo not given),7.74%,3.04%
O=C(c1ccco1)N1CCCC1C1CCN(Cc2ccccc2)CC1 (stereo not given),4.64%,-11.3%
Cn1cc(NC(=O)N2CCC(NS(C)(=O)=O)CC2)ccc1=O,57.4%,-31.1%
CNc1cc(C2CCCN2Cc2ccccc2OCC(=O)O)ccn1 (stereo not given),5.46%,4.73%
O=C1NC2(CCN(Cc3nccs3)CC2)CC1c1ccncc1 (stereo not given),0.717%,2.04%
O=C(NCc1cccnc1-n1cccn1)C1CC(=O)N(CC2CC2)C1 (stereo not given),-2.05%,10.1%
Cc1n[nH]c(C)c1NC(=O)CN1CCc2c(nc(C3CC3)n2C)C1,4.55%,-6.27%
O=C(NC[C@H]1OC[C@@H]2CCN(C(=O)c3ccco3)C[C@@H]21)C1CC1,3.37%,-7.69%
Cc1nc(C)c(CNC(=O)NC(c2nnc3n2CCC3)C(C)C)s1 (stereo not given),0.0985%,-7.7%
Cc1csc(C2CCCN(C(=O)c3cnc4n[nH]c(C)c4c3)C2)n1 (stereo not given),0.533%,21.9%
CN(C)Cc1nnc(C2CCN(c3nccc(N)n3)CC2)n1C1CC1,2.12%,-41.2%
COc1nn(C)c2c1CCCN(C(=O)c1cc[nH]n1)C2,0.229%,-2.49%
O=C(CCc1ccc(Br)cc1F)NS(=O)(=O)c1ccc2c(c1)OCCO2,7.79%,13.8%
Cc1cc(C)c2nc(CN3CC[C@@H](O)C3)cc(O)c2c1,3.16%,7.54%
Cc1cnn(C2CCCN(C(=O)Cc3cn4ccccc4n3)C2)c1 (stereo not given),-6.71%,-40.6%
O=C(C1=CCCC1)N1CCC[C@]2(C[C@@H](Oc3ncccc3F)CO2)C1,0.0684%,7.81%

SMILES,Percent Effect [1],Percent Effect [2]
Cc1ccc([C@]2(O)CC[C@H]3CN(Cc4cc(C)c(O)c(C)c4)C[C@H]32)nc1,3.29%,-2.26%
CN(C)CC(=O)N1CCOC2(CCCN(c3ncccc3F)C2)C1 (stereo not given),1.93%,-5.68%
CCc1noc(C(C)N2CCN(c3ccc(C#N)cc3F)CC2)n1 (stereo not given),1.23%,8.4%
CC(=O)Nc1cccc(C(=O)Nc2cnc3n2CCCC3)c1,2.26%,-9.23%
CCc1nc(CN(CC(N)=O)C(C)C)cs1,0.799%,-3.84%
Cc1cc(C)n(C2CCCN(C(=O)c3c(C)c(C)n[nH]c3=O)C2)n1 (stereo not given),-2.4%,2.19%
Cn1cnc(S(=O)(=O)NCCN2CCCCCC2=O)c1Cl,-1.7%,17.3%
COc1ccc(NC(=O)c2ccc(-n3ncc(C#N)c3N)cc2)cn1,1.4%,-48.1%
Cc1nc(C)n(CC2CCCN2Cc2cscn2)n1 (stereo not given),-5.82%,24.1%
Cc1ncsc1CN1C[C@H](C(=O)N2CCCO2)[C@@H]2CCO[C@@H]2C1,-1.48%,-4.78%
CN(C)c1cc(C(=O)N2CCCN(Cc3cscn3)CC2)ccn1,-2.62%,-13.1%
CCc1ncncc1C(=O)NCCN1CCC(C)CC1,-3.79%,5.13%
O=C(NCC1CCOC1)N1CCN(Cc2ccc3c(c2)CCO3)CC1 (stereo not given),-0.0562%,28.1%
Cc1ccc(CS(=O)(=O)N2CC[C@H]3[C@H]2CCN3C)cc1,-3.51%,-4.23%
CC(Nc1cccc(CN2CCOC2=O)c1)C(=O)N1CCNC1=O (stereo not given),-0.922%,-28.6%
Cc1nc(CN2CCC(C(=O)O)(n3ccc(-c4ccco4)n3)CC2)co1,-1.98%,-9.21%
Cc1nc(CN2CCC(CNC(=O)Nc3ccccn3)CC2)oc1C,5.15%,-4.66%
CCn1nccc1CNC(=O)C(C)n1cc2c(n1)c(C)nn2C (stereo not given),-5.02%,-29.4%
Cc1nc(C)n(CC2CCCN2Cc2nc(N)c3ccccc3n2)n1 (stereo not given),-1.84%,-29.4%
N#Cc1ccc(CN2CCN(C(=O)C3CCC3)[C@@H]3CS(=O)(=O)C[C@@H]32)cc1,-2.41%,-34.5%
O=C(C1CCOC1)N1CCc2ncc(CNc3ccccn3)n2CC1 (stereo not given),-0.229%,-21.5%
Cc1cc(C)n(-c2cncc(N3CCN(C(=O)C(C)(C)C)CC3)n2)n1,0.549%,-19.9%
O=C(CCc1nc2cccnc2[nH]1)NCc1cccnc1,-0.232%,-44%
Cc1nsc(NC(=O)N2CCN(Cc3ccc(F)cc3)C(=O)C2)n1,2.26%,-7.74%
Cc1cccc(CN2C[C@@H]3COC[C@]3(CNC(=O)c3ccsc3)C2)n1,-2.88%,-15.8%
